ERK EGF inh – inhibitors of EGF-stimulated ERK signaling pathway; HEK293-V1b, EGF-stimulated phospho-ERK AlphaScreen; Potency, µM (top dose mostly 11.5 µM), for inactives: at the highest dose activity change, negative = inhibition, actives largely listed as inhibitors; 130,000 compounds, 0.41% hits; AID 1454;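 also: plate controls were stimulated vehicle wells for no effect and unstimulated vehicle basal for full effect; nearly all actives have a fitted effect of over 55% in size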
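HEK293 cells stably expressing V1b receptor, serum-reduced (1% FBS) overnight, got compound for 30 min at 37C, then 25 nM EGF for 5 min. Lysate phospho-ERK read by AlphaScreen SureFire; AC50 from Hill fits.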
HTT cytoprotect – protects HTT-Q103 PC12 cells, measured by ATP | PC12 HTT-Q103 induced, cytoprotection, ATP luminescence, 40 h | Potency, µM (series often up to 56.4 µM), inactives show cytoprotection (ATP increase), hits mostly activators | 230,000 compounds, 0.14% hits; also: % of control where 0% means no effect; nearly all actives have a fitted effect of over 45% in size
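Huntington model: PC12 line, ecdysone-inducible HTTQ103 exon1–GFP, tebufenozide 100 nM. Test articles in a dose series. Endpoint luminescence from cellular ATP.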
HTT aggregate – reduces HttQ103-GFP aggregates in PC12 cells. Potency, µM (top dose mostly 46.1 µM), without a hit: at the top dose activity change, negative = inhibition, actives largely listed as inhibitors. PC12 HttQ103-GFP aggregates, Acumen cytometry, 40 h. 220,000 compounds, 1.1% hits; also: % is scaled to controls: 0 for no effect and ±100 for the full control effect; nearly all actives have a fitted effect of over 60% in size
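Compounds (qHTS titration) were added to PC12 cells expressing an ecdysone-driven HTT exon 1 Q103–GFP fusion after induction with 100 nM tebufenozide. Aggregate formation was measured as GFP objects in cell lysates.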
An asterisk follows results filed as active; ! = a repeat was not active; [ ] = remark or other dose. A selection: hits, their analogues and other compounds. The true share with any hit is near 1.4%. Calls follow the shape of the dose curve; as a rule, active = well fitted curve in the direction sought with a large enough effect; inconclusive = small, poorly fitted or top-dose-only effect, or another doubt; inactive = no such curve, though single readings can be large; an effect the other way counts as inactive or inconclusive. Potency is read from the fitted curve at half-maximal effect.

For CNc1ncncc1-c1ccccc1OC the results were ERK EGF inh 25.1% and HTT cytoprotect 14.0%.
CC(=O)CSc1nnc2cc(C)c3ccccc3n12 was read as ERK EGF inh 0.7%, HTT cytoprotect -4.2%[10 µM] and HTT aggregate 17.7%.
For Cc1ccc(S(=O)(=O)Nc2ccc(S(=O)(=O)Nc3ncccn3)cc2)cc1 the results were HTT cytoprotect 1.2% and HTT aggregate 8.0%[9.22 µM].
Cc1nc2cnc(Oc3cccc(Cl)c3)nc2n(C[C@H]2CCCO2)c1=O was read as ERK EGF inh -2.2% and HTT cytoprotect inconclusive.
`COC(=O)c1c(OC)cc2c(c1C)Oc1c(Cl)c(OC(C)=O)c(Cl)c(C)c1C(=O)O2` gave ERK EGF inh 4.3%.
For CCCCC(=O)Oc1ccccc1C(=O)O the results were ERK EGF inh 19.3% and HTT cytoprotect 9.2%.
Cc1ncc(CO)c(/C=N/NC(=O)c2cc(Br)ccc2O)c1O was read as ERK EGF inh -2.3%, HTT cytoprotect -131.5% and HTT aggregate inconclusive.
For CC(=O)c1ccc(-n2cc(-c3ccc(C(C)(C)C)cc3)[n+]3c2SCCC3)cc1 the results were ERK EGF inh -12.9%, HTT cytoprotect -48.7% and HTT aggregate 10µM*.
Cc1ccc(N=Nc2c(N)[nH]n3c(=O)cc(-c4ccccc4)nc23)cc1 was read as HTT cytoprotect -36.4% and HTT aggregate inconclusive.
Screening Cc1ccc(N(NC(=O)C(O)(c2ccccc2)c2ccccc2)C(=O)CCl)cc1 returned ERK EGF inh 7.3%, HTT cytoprotect -87.2%[10 µM] and HTT aggregate 5.01µM*.
`CC(NC(=O)CCCCCCN1C(=O)c2ccccc2C1=O)c1ccc2c(c1)CCCC2` (configuration not stated) gave ERK EGF inh 10.0%, HTT cytoprotect -14.7%[10 µM] and HTT aggregate 10µM*.
`COC(=O)N1C(c2ccccc2)=Cc2ccccc2C1C1(C(=O)OC)CCCC1=O` (configuration not stated) gave ERK EGF inh -6.2% and HTT cytoprotect -43.0%.
`Cn1cc(-c2ccccc2C(N)=O)c(=O)c2cc(Cl)ccc21` gave ERK EGF inh -8.4%, HTT cytoprotect 11.0%[10 µM] and HTT aggregate 9.0%.
For CC(C(O)c1ccc(O)cc1)N1CCC(Cc2ccccc2)CC1 (configuration not stated) the results were ERK EGF inh 5.3%, HTT cytoprotect 5.01µM*! and HTT aggregate -12.1%.
For CCCCOc1ccc(C(=O)C(CN2CCOCC2)c2ccccc2)cc1 (configuration not stated) the results were ERK EGF inh 1.5% and HTT aggregate 36.1%[9.22 µM].
Screening COc1ccc2[nH]cc(CCNc3nc(-c4ccoc4)nc4ccccc34)c2c1 returned ERK EGF inh 34.6% and HTT cytoprotect -28.9%.
O=C(Nc1ccc(S(=O)(=O)N2CCCc3ccccc32)cc1)C1CCCO1 (configuration not stated) was read as HTT cytoprotect 2.7% and HTT aggregate -3.5%.
For CCN(CCNC(=O)C1CCN(Cc2nc(-c3cccc(Cl)c3)oc2C)CC1)c1ccccc1 the results were HTT cytoprotect -91.4% and HTT aggregate 10µM*.
`O=C(Nc1nnc(-c2ccncc2)o1)c1ccccc1` gave ERK EGF inh 19.4%, HTT cytoprotect -46.0% and HTT aggregate inconclusive.
`O=C1C=C[C@@H](O)[C@H]2[C@@H]3C(=O)N(C[C@@H]4CCCO4)C(=O)[C@@H]3CC[C@H]12` gave HTT cytoprotect -16.5%[10 µM].
For Cn1c(=O)c2cc(S(=O)(=O)Nc3cc(C(=O)O)cc(C(=O)O)c3)ccc2n(C)c1=O the results were ERK EGF inh -1.5%[57.5 µM], HTT cytoprotect -6.9% and HTT aggregate 0.3%.
`Cc1ncc(CO)c(/C=N/NC(=O)c2ccc(Br)cc2)c1O` gave ERK EGF inh 2.2%, HTT cytoprotect 39.7%[10 µM] and HTT aggregate 11.2µM*.
`CCC1=C2CC[C@H]3C(=O)NC(=O)[C@H]3[C@H]2[C@@]2(C)C(=O)N(CC3CC3)C(=O)N2C1=O` gave ERK EGF inh -0.9% and HTT cytoprotect -29.1%.
`C[C@]12CC[C@H]3c4ccc(O)cc4CC[C@@H]3[C@H]1C/C(=N/O)[C@H]2O` gave HTT cytoprotect -13.2%[10 µM].
COc1ccc(C(=O)C(CN2CCOCC2)c2ccccc2)cc1 (configuration not stated) was read as HTT cytoprotect 22.4µM*.
C(=C\c1ccccc1)/CN1CCN(c2ncnc3c2oc2ccccc23)CC1 was read as HTT cytoprotect -188.8%[0.074 µM] and HTT aggregate 6.31µM*.
`Cc1ccc(C(=O)Cn2c(NCCO)nc3ccccc32)cc1` gave HTT cytoprotect -25.7%[10 µM] and HTT aggregate -11.5%.

Screening results from PubChem BioAssay.
